Measured values: article PMC4053984, “DNA binding specificities of the long zinc-finger recombination protein PRDM9”

Target: PRDM9Cst (Mus musculus (CAST/EiJ))
Test: competition EMSA; competition against biotin-labeled 75-bp Hlx1 B6 oligo; 10 mM Tris pH 7.5, 50 mM KCl, 1 mM DTT, 50 ng/ul poly(dI/dC), 0.05% NP-40, crude E. coli extract 3 ul in 20 ul; 1 h with unlabeled competitor, then 4 h with biotin-labeled 75-bp Hlx1; temperature not stated; high values mean tight binding
Details: tags: N-terminal His tag (pBAD/HisB); dsDNA, one strand shown

Sequence of PRDM9Cst (Mus musculus (CAST/EiJ)) (chain, as listed by the source): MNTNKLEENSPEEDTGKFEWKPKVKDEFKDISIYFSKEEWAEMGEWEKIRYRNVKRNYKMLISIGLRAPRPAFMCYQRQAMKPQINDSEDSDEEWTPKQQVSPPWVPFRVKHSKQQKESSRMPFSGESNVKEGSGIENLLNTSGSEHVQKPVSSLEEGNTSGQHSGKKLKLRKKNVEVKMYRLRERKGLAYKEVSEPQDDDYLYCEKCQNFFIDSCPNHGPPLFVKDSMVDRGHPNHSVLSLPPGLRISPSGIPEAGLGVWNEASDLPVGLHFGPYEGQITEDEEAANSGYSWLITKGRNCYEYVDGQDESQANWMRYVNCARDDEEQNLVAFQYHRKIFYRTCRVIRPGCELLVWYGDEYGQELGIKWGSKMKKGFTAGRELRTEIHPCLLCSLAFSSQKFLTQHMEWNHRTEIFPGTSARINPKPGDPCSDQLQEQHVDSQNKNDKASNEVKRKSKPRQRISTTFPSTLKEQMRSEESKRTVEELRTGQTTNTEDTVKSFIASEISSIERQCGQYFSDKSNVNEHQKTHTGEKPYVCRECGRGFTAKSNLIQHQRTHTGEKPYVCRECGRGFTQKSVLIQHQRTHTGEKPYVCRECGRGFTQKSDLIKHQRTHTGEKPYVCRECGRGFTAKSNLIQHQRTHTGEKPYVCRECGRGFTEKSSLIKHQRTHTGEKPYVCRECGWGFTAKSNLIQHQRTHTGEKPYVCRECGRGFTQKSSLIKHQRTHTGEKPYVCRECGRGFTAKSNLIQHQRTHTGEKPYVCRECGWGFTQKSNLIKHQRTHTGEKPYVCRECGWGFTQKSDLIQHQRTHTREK

Sequence	binding signal
ATAGTGTGCAGACTTGCACCCTGCCCTTTCTTT	-0.2 Bmut (0 = wild type, -1 = scrambled)
ATACTGTGCAGACTTGGACCCTGCCCTTTCTTT	-0.1 Bmut (0 = wild type, -1 = scrambled)
ATAGTGTGTAGACTTGGACCCTGCCCTTTCTTT	0 Bmut (0 = wild type, -1 = scrambled)
ATAGTGTGCAGTCTTGGACCCTGCCCTTTCTTT	-0.2 Bmut (0 = wild type, -1 = scrambled)
ATAGTGTGCAGACTTGGACCCGGCCCTTTCTTT	-0.5 Bmut (0 = wild type, -1 = scrambled)
ATAGTGTGCAGACTTGGACCCTGCCCTTTTTTT	0.11 Bmut (0 = wild type, -1 = scrambled)
ATAGTGTGAAGACTTGGACCCTGCCCTTTCTTT	-0.1 Bmut (0 = wild type, -1 = scrambled)
ATAGTGTGCAGACTTGGACCCTGCGCTTTCTTT	-0.4 Bmut (0 = wild type, -1 = scrambled)
ATAGTGTGCAGACTTGGACCCTGCCTTTTCTTT	0.15 Bmut (0 = wild type, -1 = scrambled)
ATAGTGTGCAGACTGGGACCCTGCCCTTTCTTT	-0.3 Bmut (0 = wild type, -1 = scrambled)
ATAGTGTGCAGACTTGGACCCTCCCCTTTCTTT	-0.1 Bmut (0 = wild type, -1 = scrambled)
ATAGTGTGCAGACTTGGACGCTGCCCTTTCTTT	-0.1 Bmut (0 = wild type, -1 = scrambled)
ATTGTGTGCAGACTTGGACCCTGCCCTTTCTTT	-0.1 Bmut (0 = wild type, -1 = scrambled)
ATAGTGTGCAGACTTGGACCCTGCCCTTTCTGT	0.09 Bmut (0 = wild type, -1 = scrambled)
ATAGTGTGCAGACTTGGACCCTGCCCTGTCTTT	0.01 Bmut (0 = wild type, -1 = scrambled)
ATAGTGGGCAGACTTGGACCCTGCCCTTTCTTT	-0.7 Bmut (0 = wild type, -1 = scrambled)
ATAGTGTGCAGACTTGGAACCTGCCCTTTCTTT	-0.1 Bmut (0 = wild type, -1 = scrambled)
ATAGTGTGCTGACTTGGACCCTGCCCTTTCTTT	-0.4 Bmut (0 = wild type, -1 = scrambled)
ATAGTGTGCAGACTTCGACCCTGCCCTTTCTTT	-0.2 Bmut (0 = wild type, -1 = scrambled)
ATAGTGTGCAGACTTGGACCCTACCCTTTCTTT	0.1 Bmut (0 = wild type, -1 = scrambled)
ATAGTGTGCAGACTTGGATCCTGCCCTTTCTTT	-0.3 Bmut (0 = wild type, -1 = scrambled)
ATAGTGTGCAGACTTGGAGCCTGCCCTTTCTTT	-0.5 Bmut (0 = wild type, -1 = scrambled)
